# Mm-Cpn inhibitor: inhibitors of Methanococcus maripaludis chaperonin TRiC (MmCpn); purified Mm-Cpn ATPase, ADP Transcreener TR-FRET; Potency, µM (titrated, usually from 76.9 µM), for inactives: at the top dose activity, negative = inhibition, hits mostly inhibitors; 330,000 compounds, 0.031% hits; AID 504842; note: potency is the fitted concentration of half-maximal effect; nearly all actives have a fitted effect of over 80% in size
#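 Compound-treated chaperonin, 25 nM final, turns over 10 uM ATP at 37°C for 30 min following a 10 min preincubation; ADP generated competes with ADP-d2 for Eu-cryptate antibody, lowering FRET.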
# VDR inhibitor: inhibitors of human vitamin D receptor; VDR-SRC2-3 peptide fluorescence polarization, 2 h; P11473; 400,000 compounds, 0.93% hits; Potency, µM, for the others: max response, negative = inhibition, hits mostly inhibitors; note: potency is the fitted concentration of half-maximal effect
#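 Fluorescence polarization assay measuring small-molecule disruption of VDR binding to the coregulator peptide SRC2-3. Compounds were pin-transferred (23 nl) into the reagent mix and incubated 2 h at room temperature before reading.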
# CCT modulator: modulators of cytosolic chaperonin (CCT/TRiC) activity. purified chaperonin ATPase assay, HTRF ADP detection, 30 min. activity change, % (test concentration not listed), hits read low. 360,000 compounds, 0.3% hits. AID 651819; in the data active = activity change below about -30%
#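 First, chaperonin was dispensed at 40 nM or 20 nM final depending on batch activity. Next, compounds were pinned at 76 uM and ATP added at 10 uM. After 30 min at 37 °C, ADP detection reagents ran 30 min at ambient temperature.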
# PLK1 PBD inh: blocks phosphopeptide binding to human PLK1 polo-box domain; Plk1 PBD binding of FITC phosphopeptide, fluorescence polarization; Potency, µM, for inactives: max response, negative = inhibition, most hits filed as inhibitors; 360,000 compounds, 2.8% hits; note: potency is the fitted concentration of half-maximal effect; series mostly up to about 57 µM; nearly all actives have a fitted effect of over 65% in size
# Target sequence (P53350 whole entry, looked up, the tested form may be a part): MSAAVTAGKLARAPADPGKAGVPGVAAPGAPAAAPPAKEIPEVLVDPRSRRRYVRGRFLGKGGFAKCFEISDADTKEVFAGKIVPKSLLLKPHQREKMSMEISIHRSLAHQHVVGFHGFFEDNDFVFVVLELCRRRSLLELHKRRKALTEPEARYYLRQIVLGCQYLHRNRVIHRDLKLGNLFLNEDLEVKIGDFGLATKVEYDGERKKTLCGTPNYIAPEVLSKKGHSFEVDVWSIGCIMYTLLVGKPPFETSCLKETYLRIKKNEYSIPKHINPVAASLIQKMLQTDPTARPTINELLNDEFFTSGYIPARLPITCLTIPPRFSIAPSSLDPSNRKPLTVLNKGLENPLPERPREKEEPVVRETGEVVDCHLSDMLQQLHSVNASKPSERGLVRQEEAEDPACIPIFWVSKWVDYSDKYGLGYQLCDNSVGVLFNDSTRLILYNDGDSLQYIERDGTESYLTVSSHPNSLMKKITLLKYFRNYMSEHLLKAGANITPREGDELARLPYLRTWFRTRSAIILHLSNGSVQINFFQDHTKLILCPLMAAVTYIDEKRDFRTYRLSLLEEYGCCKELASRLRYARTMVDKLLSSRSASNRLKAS
# Sfp inh: Sfp phosphopantetheinyl transferase inhibition; Biochemical Sfp PPTase activity, qHTS; Potency, µM, for inactives: largest response in the series, negative = inhibition, hits mostly inhibitors; 310,000 compounds, 3.5% hits; AID 1490;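 note: the enzyme is Sfp with the accession as filed and its product quenches rhodamine fluorescence; potency is the fitted concentration of half-maximal effect; 0% = enzyme reaction without inhibitor and -100% = no enzyme wells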
#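 Fluorescence-quenching assay: 15 nM Sfp-PPTase preincubated 15 min at room temperature with compound, then 5 uM rhodamine-CoA and 12.5 uM BHQ-2-labelled YbbR peptide added. Fluorescence (ex 525/em 598 nm) read at start and after 30 min; difference gives rate.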
# G9a block: blocks human histone lysine methyltransferase G9a | 350,000 compounds, 8.8% hits | G9a H3K9 monomethylation, AlphaScreen, 2 h | Q96KQ7 | AID 504332 | Potency, µM (doses to about 102 µM), for inactives: at the highest dose activity, negative = inhibition, hits mostly inhibitors; note: potency is the fitted concentration of half-maximal effect; nearly all actives have a fitted effect of over 75% in size
#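 Using a bead-based AlphaScreen, monomethylated H3K9 product from 2 h room-temperature reactions (G9a 20 nM, peptide 500 nM, SAM 20 uM) was detected with 0.5 ug/mL rabbit anti-H3K9me1 antibody.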
# An asterisk follows results filed as active; ? = inconclusive; . = not tested or not shown; ! = not confirmed by another sample; [ ] = another dose, or the depositor's remark. Compounds with a hit are over-represented: about 10% of the library has one in this group of screens. Unless noted, calls come from the whole dose curve; as a rule, active = well fitted curve in the direction sought with a large enough effect; inconclusive = small, poorly fitted or top-dose-only effect, or another doubt; inactive = no such curve, though single readings can be large; an effect the other way counts as inactive or inconclusive. Unless noted, % is set by controls: 0 for no effect and ±100 for the full control effect.
SMILES,Mm-Cpn inhibitor,VDR inhibitor,CCT modulator,PLK1 PBD inh,Sfp inh,G9a block
C=CCOC(=O)C(C(C)=O)C(NC(=O)OC)c1cccs1 (stereo unspecified),.,.,.,.,7.7%,.
COc1ccc2[nH]cc(CCNC(=O)c3cnn(-c4ccc(C)cc4)c3C3CCN(C(=O)OC(C)(C)C)CC3)c2c1,.,8.6%,.,.,.,-33.3%[59 µM]
CN(CC(=O)Nc1cccc(F)c1)CC(=O)Nc1ccccc1-c1ccccc1,1.7%,-8.7%,-2.8,-1.0%,.,.
Cc1ccccc1-c1nc(SCC(=O)NCC2CCCO2)c2c(=O)n(C)c(=O)n(C)c2n1 (stereo unspecified),.,-0.6%,.,.,.,15.7%[59 µM]
O=C(CCCn1c(=O)[nH]c2ccccc2c1=O)NC1CCCCCC1,-0.4%,-13.9%,-1.5,4.5%,5.3%,2.0%[59 µM]
CCOC(=O)C1CCCN(CCc2ccccc2)C1 (stereo unspecified),1.0%,-6.9%,0.4,-3.8%,-11.5%,39.8µM*
Cc1ccc(C(=O)C(c2ccccc2)N2Cc3ccccc3C2=N)cc1 (stereo unspecified),-17.9%,-5.1%,-2.6,-8.0%,?,11.2µM*
CCN(C(=O)CSc1nnc(Nc2cccc(C)c2C)s1)C1CCS(=O)(=O)C1 (stereo unspecified),0.6%,-0.5%,-2.6,-8.1%,14.6%,-5.9%[59 µM]
CN(C)c1cc(NC(=O)CN2CCCC2)c2ccccc2n1,-2.6%,-8.9%,2.0,4.0%,?,17.8µM*
Oc1ccc2ccccc2c1N=Nc1ccc(F)cc1,-2.5%,34.1%,1.1,12.8%,9.9%,2µM*
O=S(=O)(c1ccccc1)C(/C=N\O)/C=C/c1ccccc1 (stereo unspecified),-1.5%,-18.3%,-0.1,2.99µM*,50.1µM*,7.94µM*
O=C(CCC(=O)CCN1CCCCC1)CCN1CCCCC1,.,-0.6%,-2.4,-15.6%,-3.8%,12.6µM*
O=C1OCC(CO)(CO)N=C1NNc1cc(Cl)ccc1Cl,-0.1%,-11.4%,-2.6,-3.3%,?,50.1µM*
CC(=O)Nc1ccc(Nc2cc(C)nc3ccccc23)cc1,.,-11.7%,1.8,-9.5%,.,.
Clc1ccccc1OCCn1ccnc1,.,-1.2%,-2.9,0.0%,-27.0%,10µM*
O=C(CN1CCOCC1)Nc1ccc2c(c1)OCO2,2.1%,-13.7%,-2.0,10.6µM*,9.0%,21.3%
CCOC(=O)C1CCCN(Cc2ccc(OCC)cc2)C1 (stereo unspecified),0.9%,12.3%,-6.1,-2.7%,-25.7%,8.91µM*
CCC(=O)Nc1cc(C)c(NC(=O)c2ccco2)cn1,0.3%,-0.2%,-3.8,-5.9%,10.1%,0.0%[59 µM]
CCCC(=O)Nc1ccc(C(=O)NNC(=O)c2ccccc2Br)cc1,-0.3%,-7.2%,-3.4,-25.5%,-27.9%,22.4µM*
Cc1nc(-c2cccs2)ccc1C(=O)O,-4.1%,9.9%,-2.3,-5.3%,11.0%,?
CC(=O)Nc1ccc(C(=O)OCC(=O)c2cccc([N+](=O)[O-])c2)cc1,3.1%,?,0.9,-3.2%,19.0%,-0.2%[59 µM]
Cc1ccc(-c2n[nH]c(=S)n2/N=C/c2c(C)nn(-c3ccccc3)c2C)cc1,-0.4%,-0.6%,-2.4,-5.3%,-25.4%,10µM*
O=C(NCCN1CCCCC1)c1ccc(I)cc1,.,10.8%,.,.,28.8%,16.6%[59 µM]
COc1ccc(N2CC(NC(=O)c3ccco3)CC2=O)cc1OC (stereo unspecified),.,0.6%,.,.,.,-2.5%[59 µM]
COc1ccc(Cl)cc1NC(=O)CCn1nc(C)cc1C,.,6.4%,.,.,.,-1.5%[59 µM]
SMILES,Mm-Cpn inhibitor,VDR inhibitor,CCT modulator,PLK1 PBD inh,Sfp inh,G9a block
COc1ccc(NC(c2ccccc2)c2ccncc2)cc1 (stereo unspecified),-1.6%,-21.6%,-1.1,-6.3%,?,7.08µM*
COc1ccc(S(=O)(=O)c2c(SC)nn(Cc3ccccc3C)c2NC(C)=O)cc1,.,6.1%,.,.,.,3.5%[59 µM]
CCCc1cnc2c(c1SCC(=O)NCc1ccc(C)cc1)c(=O)n(C)c(=O)n2C,.,5.0%,.,.,.,10µM*
Cc1cc(Br)ccc1SCC(=O)OCC(=O)N1CCN(C(=O)c2ccco2)CC1,-2.7%,-7.0%,-1.3,-24.2%,?,44.7µM*
CC1(C)CC(=O)C2=C(C1)Nc1cc3c(cc1C2c1ccc(F)cc1)OCO3 (stereo unspecified),0.7%,?,0.6,-2.4%,-21.0%,.
Cc1nn(-c2ccccc2)c(C)c1/C=N/n1c(-c2ccc(C(C)(C)C)cc2)n[nH]c1=S,0.2%,-6.1%,0.4,-13.7%,-17.2%,29.2%[0.501 µM]
COc1ccccc1OCC(=O)NNc1c2ccccc2nc2ccccc12,-5.8%,-9.9%,-1.4,0.7%,4.7%,35.5µM*
N#Cc1ccccc1NC(=S)NC(=O)c1cccnc1,0.9%,-12.0%,0.7,11.9µM*,50.1µM*,.
CC1CC=CC2C1C(=O)N(Cc1ccccc1)C2c1ccc(-c2cc3ccccc3s2)cc1F (stereo unspecified),.,-23.1%,.,.,9.4%,.
CC1=C(SCCC#N)S/C(=C2\SC(C)=C(SCCC#N)S2)S1,-1.9%,-100.0%,-0.6,11.9µM*,7.94µM*,1.26µM*
CCCN(CCC)CCCNC(=S)Nc1ccc2nc(N3CCCC3)cc(C)c2c1,-1.4%,-1.0%,0.7,-9.3%,19.5%,39.8µM*
CCCCCCn1c(=O)[nH]c2nc3cc(N)c(C)cc3nc2c1=O,-4.4%,?,-2.1,2.99µM*,?,3.55µM*
CCOC(=O)c1[nH]c(C)c(CCC(=O)NCc2ccc(C)cc2)c1C,.,11.9%,.,.,.,1.5%[59 µM]
COc1ccc(CCN(Cc2ccccn2)C(=S)Nc2cccc(SC)c2)cc1OC,1.6%,9.2%,-4.0,-15.1%,44.7µM*,10µM*
O=C(NC1CCCCC1)c1sc(=S)n2c1[nH]c(=O)c1ccccc12,-2.4%,?,3.9,23.8µM*,-76.8%,.
O=C(Nc1nc(-c2ccccn2)cs1)c1cccc(S(=O)(=O)N2CCOCC2)c1,-3.5%,?,0.0,18.9µM*,.,?
CCCCCCC(=O)Cc1cc(OC)c(OC)cc1C=C(C(=O)OCC)C(=O)OCC,-3.8%,.,.,.,17.9%,39.8µM*
COc1cccc(C(=O)NC(=S)Nc2ccc(N(C)C)cc2)c1,-0.4%,-10.2%,-0.8,-7.5%,?,10µM*
COc1cc(CNCc2ccc(SC)cc2)cc(OC)c1,-4.4%,-12.4%,-1.3,-1.7%,14.9%,22.4µM*
O=C(CSc1ncccn1)N1CCN(S(=O)(=O)c2ccccc2)CC1,-4.4%,10.8%,-0.6,-22.0%,6.1%,?
O=C(O)c1ccc(Cn2cc(/C=C\[N+](=O)[O-])c3ccccc32)o1,4.6%,12.6µM*,-0.9,26.7µM*,-26.5%,39.8µM*
COc1cccc(CCN2CCC(CNS(=O)(=O)c3cc(-c4cc(C)no4)ccc3C)CC2)c1,3.0%,-7.0%,0.7,2.4%,0.6%,70.8µM*
